Results reported in PubChem BioAssay (Tox21).
Records with an inconclusive call do not appear. The source made the active and inactive calls. Unless noted, the call rests on the fitted dose curve; in most records, active means well fitted curve in the direction sought with a large enough effect in the repeat runs; inconclusive means weak or mixed curves; inactive means no such curve, though single readings can be large; an effect the other way counts as inactive or inconclusive.

Legend:
[1] = qHTS assay to identify small molecule agonists of the hypoxia (HIF-1) signaling pathway - cell viability counter screen (AID 1224844; calls by dose curve; further: nearly all actives have a fitted effect of over 50% in size)
Summary of the method: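 ME-180 HRE-bla cells, 2,000/well, 0.5% dialyzed FBS; 5 hr settle, 17 hr compound at 37C/5% CO2; CCF4-AM reporter read first, then CellTiter-Glo luminescence after 30 min RT.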

[2] = qHTS assay to identify small molecule agonists of H2AX (AID 1224845; active means well fitted activation curve with a large enough effect in the signal ratio in the repeat runs, not every such curve was filed as active; the % refers to the signal ratio)
Summary of the method: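 Phospho-H2AX Ser139 measured by HTRF (ex 320 nm; em 665 and 620 nm) after 24 hr antibody incubation. Compounds, 15 concentrations, 0.76% DMSO, were applied to CHO-K1 cells for 3hr at 37C before lysis.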

[3] = qHTS assay to identify small molecule agonists of the hypoxia (HIF-1) signaling pathway (AID 1224846; active means well fitted activation curve with a large enough effect in the signal ratio in the repeat runs, not every such curve was filed as active; the % refers to the signal ratio)
Summary of the method: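 Cell line: CellSensor HRE-bla ME-180; 2,000 cells/well; 0.5% dialyzed FBS; 5 h preincubation; DMSO compound pin transfer; 17 h, 37C, 5% CO2; CCF4-AM added; bla FRET signal scored for activation.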

[4] = qHTS assay to identify small molecule agonists of H2AX - cell viability counter screen (AID 1224847; calls by dose curve; further: nearly all actives have a fitted effect of over 30% in size; further: potency means the concentration at half of the fitted maximal effect; on activity change, negative = cytotoxicity: top concentration of the series differs between compounds)
Summary of the method: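 We seed wild-type CHO-K1 cells overnight, treat them for 3 hr at 37C with compounds in 15-concentration series, and quantify remaining viability by CellTiter-Glo luminescence.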

[5] = qHTS RealTime-Glo MT Cell Viability Assay in HepG2 cells - 24 hour (AID 1224867); further: nearly all actives have a fitted effect of over 50% in size
Summary of the method: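 Compound treatment began 5 h after plating HepG2 cells (600/well) with NanoLuc luciferase and prosubstrate. Plates stayed at 37 C for 40 h; luminescence was captured at six time points, 0 h through 40 h.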

[6] = qHTS RealTime-Glo MT Cell Viability Assay in HEK293 cells - 32 hour (AID 1224868); further: nearly all actives have a fitted effect of over 50% in size; further: potency means the concentration at half of the fitted maximal effect; on activity change, negative = cytotoxic: top concentration of the series differs between compounds
Summary of the method: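 Quantitative high-throughput screen of the Tox21 10K library in HEK293: cells and RealTime-Glo reagents plated together, compound added at 5 h, luminescence monitored through 40 h at 37 C.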

[7] = A CellTox Green Cytotoxicity Assay to monitor cytotoxicity in HEK293 cells - 0 hour (AID 1224869); further: nearly all actives have a fitted effect of over 50% in size
Summary of the method: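 Nonlytic real-time cytotoxicity: HEK293 + CellTox Green reagent plated, 5 h preincubation, pintool compound addition (23 nL in DMSO), 37 C for 40 h, fluorescence measured at successive time points.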

[8] = qHTS assay to identify small molecule agonists of the estrogen related receptor (ERR) signaling pathway from Tox21 library (AID 1224849; calls by dose curve; further: nearly all actives have a fitted effect of over 15% in size); conditions: ERR reporter cell line, ONE-Glo luciferase, 18 h; at 92.4 µM (top of the series) unless noted
Summary of the method: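 ERR cells, 6 h pre-incubation 37 C/5% CO2; cpd in DMSO pinned; 18 h 37 C; ONE-Glo added, 30 min RT; luminescence read. Agonist mode, qHTS.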

[9] = qHTS assay to identify small molecule antagonists of the estrogen related receptor (ERR) signaling pathway from Tox21 library (AID 1224848); further: nearly all actives have a fitted effect of over 50% in size
Summary of the method: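 Reading was by luminescence 30 min after ONE-Glo addition. Before that, ERR cells at 2,000 per well had rested 6 h at 37 C/5% CO2 and then received pin-tooled compounds in DMSO for 18 h at 37 C.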
On the % scale 0 is the no-effect control and ±100 the full control effect.

C/C=C1\C(=O)C[C@H]2[C@@H]3CCC4=CC(=O)CC[C@]4(C)[C@H]3CC[C@]12C
inactive: Potency [1] | outcome [2] | outcome [3] | outcome [5] | Potency [7]
active: Potency [4] 55.5 µM | Potency [6] 21.4 µM

OC/C=C/c1ccccc1
inactive: Potency [1] | outcome [2] | outcome [3] | Potency [4] | outcome [5] | Potency [6] | Potency [7]

NCCN1CCNC1=O
inactive: Potency [1] | outcome [2] | outcome [3] | Potency [4] | outcome [5] | Potency [6] | Potency [7]

CC1=CC(=O)CCC1
inactive: Potency [1] | outcome [2] | outcome [3] | Potency [4] | outcome [5] | Potency [6] | Potency [7]

O=C(O)/C=C/c1ccc(/C=C/C(=O)O)cc1
inactive: Potency [1] | outcome [2] | outcome [3] | Potency [4] | outcome [5] | Potency [6] | Potency [7]

CCCCc1ccc(N)cc1
inactive: Potency [1] | outcome [2] | outcome [3] | Potency [4] | outcome [5] | Potency [7]

Cc1c(F)cc2c(=O)c(C(=O)O)cn3c2c1CCC3C (centres undefined)
inactive: Potency [1] | outcome [2] | outcome [3] | Potency [4] | activity change, positive = activation [8] -37.3% [at 42.5 µM] | outcome [5] | Potency [7]

C=C(C)C(=O)NCCCN(C)C
inactive: Potency [1] | outcome [2] | outcome [3] | Potency [4] | outcome [5] | Potency [6] | Potency [7]

C=C[Si](OC)(OC)OC
inactive: Potency [1] | outcome [2] | outcome [3] | Potency [4] | outcome [5] | Potency [6] | Potency [7]

CC1=CCC2C(C1)C2(C)C (centres undefined)
inactive: Potency [1] | outcome [2] | outcome [3] | Potency [4] | outcome [5] | Potency [7]

CC(CCO)CCCC(C)(C)O (centres undefined)
inactive: Potency [1] | outcome [2] | outcome [3] | Potency [4] | outcome [5] | Potency [6] | Potency [7]

Cc1ccc(Nc2ccc(O)c3c2C(=O)c2ccccc2C3=O)cc1
inactive: Potency [1] | outcome [2] | outcome [3] | Potency [4] | outcome [5] | Potency [6] | Potency [7]

COc1cc(C)cc(O)c1
inactive: Potency [1] | outcome [2] | outcome [3] | Potency [4] | outcome [5] | Potency [6] | Potency [7]

CC(C)CCOC(=O)CC(C)C
inactive: Potency [1] | outcome [2] | outcome [3] | Potency [4] | outcome [5] | Potency [6]

CC(O)CN(CCCN(C)C)CCCN(C)C (centres undefined)
inactive: Potency [1] | outcome [2] | outcome [3] | Potency [4] | outcome [5] | Potency [7]

COc1cc(C(=O)N2CCOCC2)cc(OC)c1OC
inactive: Potency [1] | outcome [2] | outcome [3] | Potency [4] | outcome [5] | Potency [6] | Potency [7]

O=C(O)c1ccc[n+]([O-])c1
inactive: Potency [1] | outcome [2] | outcome [3] | Potency [4] | outcome [5] | Potency [6] | Potency [7]

C=C(C)[C@H]1CC=C(C)CC1
inactive: Potency [1] | outcome [2] | outcome [3] | Potency [4] | outcome [5] | Potency [6] | Potency [7]

O=C(CCOCCOCCOCCOCCC(=O)Nc1c(I)cc(I)c(C(=O)O)c1I)Nc1c(I)cc(I)c(C(=O)O)c1I
inactive: Potency [1] | outcome [2] | outcome [3] | Potency [4] | outcome [5] | Potency [6] | Potency [7]

Cc1c(C)n(CCN(C)C)c2ccc(C(=O)OCCN(C)C)cc12
inactive: outcome [2] | Potency [4] | Potency [9] | activity change, positive = activation [8] -20.1% [at 42.5 µM] | outcome [5] | Potency [7]

CC(C)(O)C(=O)c1ccc(OCCO)cc1
inactive: Potency [1] | outcome [2] | outcome [3] | outcome [5] | Potency [6] | Potency [7]

Nc1cc(N)cc(C(=O)O)c1
inactive: Potency [1] | outcome [3] | Potency [4] | outcome [5] | Potency [6] | Potency [7]

NC(N)=NS(=O)(=O)c1ccc(N)cc1
inactive: Potency [1] | outcome [2] | Potency [4] | outcome [5] | Potency [6] | Potency [7]

C1COCCO1
inactive: Potency [1] | outcome [2] | outcome [3] | Potency [9] | activity change, positive = activation [8] 5.15% | outcome [5] | Potency [6] | Potency [7]

CC(C)(O)c1ccccc1
inactive: Potency [1] | outcome [2] | outcome [3] | Potency [9] | outcome [5] | Potency [6] | Potency [7]

NC(=O)Nc1nc2ccccc2[nH]1
inactive: Potency [1] | outcome [2] | outcome [3] | outcome [5] | Potency [6] | Potency [7]

Cn1ccc2cc3c(cc21)CCN3C(=O)Nc1cccnc1
inactive: activity change, negative = cytotoxicity [1] -7.99% [at 15.8 µM] | activation [3] -0.619% [at 15.8 µM] | activity change, negative = cytotoxicity [4] 1.26% [at 31.6 µM] | activity change, negative = cytotoxicity [5] -2.41% [at 15.8 µM] | activity change, negative = cytotoxic [6] -7.77% [at 15.8 µM] | cytotoxicity [7] -3.51% [at 15.8 µM]

Oc1cc(O)c2c(c1)O[C@H](c1ccc(O)c(O)c1)[C@H](O)C2
inactive: Potency [4] | outcome [5] | Potency [6] | Potency [7]
